According to ChEMBL document CHEMBL1961873, “Compounds: GSK PKIS; Assays: Nanosyn kinase panel” (2012):

Experiments:
[1] = molecular target: Sphingosine kinase 1 (Homo sapiens) (UniProt Q9NYA1); details: at 1 µM;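 also: mean SPHK1 inhibition value reported from the GSK PKIS kinase panel screen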
[2] = molecular target: T1, Sphingosine kinase 2 (Homo sapiens) (UniProt Q9NRA0); details: at 0.1 µM
T1 sequence (whole entry): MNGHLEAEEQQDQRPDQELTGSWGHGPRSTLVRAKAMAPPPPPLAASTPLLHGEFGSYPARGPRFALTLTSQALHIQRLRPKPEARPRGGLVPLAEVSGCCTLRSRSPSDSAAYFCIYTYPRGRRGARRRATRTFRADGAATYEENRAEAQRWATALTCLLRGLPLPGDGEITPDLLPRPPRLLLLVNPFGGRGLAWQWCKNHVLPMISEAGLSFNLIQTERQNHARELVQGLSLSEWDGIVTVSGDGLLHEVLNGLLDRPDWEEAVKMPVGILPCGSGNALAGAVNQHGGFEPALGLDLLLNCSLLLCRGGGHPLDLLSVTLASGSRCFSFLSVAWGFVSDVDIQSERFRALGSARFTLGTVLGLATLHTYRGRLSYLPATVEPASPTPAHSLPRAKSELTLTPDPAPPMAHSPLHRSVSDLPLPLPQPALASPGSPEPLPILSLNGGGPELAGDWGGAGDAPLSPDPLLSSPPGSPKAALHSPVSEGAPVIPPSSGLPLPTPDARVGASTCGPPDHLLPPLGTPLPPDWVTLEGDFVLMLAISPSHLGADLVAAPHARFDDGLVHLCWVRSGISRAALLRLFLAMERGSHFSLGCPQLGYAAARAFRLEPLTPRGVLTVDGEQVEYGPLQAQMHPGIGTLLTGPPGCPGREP

[3] = molecular target: T1, Sphingosine kinase 2 (Homo sapiens); details: at 1 µM
[4] = molecular target: Casein kinase II subunit alpha (Homo sapiens) (UniProt P68400); details: at 0.1 µM
Sequence of Casein kinase II subunit alpha (Homo sapiens) (P68400 whole entry, looked up): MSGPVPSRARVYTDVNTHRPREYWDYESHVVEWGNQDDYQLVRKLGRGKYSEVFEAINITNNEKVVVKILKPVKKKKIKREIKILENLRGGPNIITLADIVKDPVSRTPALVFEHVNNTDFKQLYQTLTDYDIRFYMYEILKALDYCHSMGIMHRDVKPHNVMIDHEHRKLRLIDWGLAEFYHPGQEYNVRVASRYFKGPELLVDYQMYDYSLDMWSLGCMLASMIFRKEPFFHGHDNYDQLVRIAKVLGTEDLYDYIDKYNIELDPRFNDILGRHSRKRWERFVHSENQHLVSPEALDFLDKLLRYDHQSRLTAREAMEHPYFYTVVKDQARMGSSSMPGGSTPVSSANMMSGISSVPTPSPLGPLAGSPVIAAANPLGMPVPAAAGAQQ

[5] = molecular target: Casein kinase II subunit alpha (Homo sapiens) (UniProt P68400); details: at 1 µM
[6] = molecular target: T2, Inhibitor of nuclear factor kappa-B kinase subunit alpha (Homo sapiens) (UniProt O15111); details: at 0.1 µM
T2 sequence (whole entry): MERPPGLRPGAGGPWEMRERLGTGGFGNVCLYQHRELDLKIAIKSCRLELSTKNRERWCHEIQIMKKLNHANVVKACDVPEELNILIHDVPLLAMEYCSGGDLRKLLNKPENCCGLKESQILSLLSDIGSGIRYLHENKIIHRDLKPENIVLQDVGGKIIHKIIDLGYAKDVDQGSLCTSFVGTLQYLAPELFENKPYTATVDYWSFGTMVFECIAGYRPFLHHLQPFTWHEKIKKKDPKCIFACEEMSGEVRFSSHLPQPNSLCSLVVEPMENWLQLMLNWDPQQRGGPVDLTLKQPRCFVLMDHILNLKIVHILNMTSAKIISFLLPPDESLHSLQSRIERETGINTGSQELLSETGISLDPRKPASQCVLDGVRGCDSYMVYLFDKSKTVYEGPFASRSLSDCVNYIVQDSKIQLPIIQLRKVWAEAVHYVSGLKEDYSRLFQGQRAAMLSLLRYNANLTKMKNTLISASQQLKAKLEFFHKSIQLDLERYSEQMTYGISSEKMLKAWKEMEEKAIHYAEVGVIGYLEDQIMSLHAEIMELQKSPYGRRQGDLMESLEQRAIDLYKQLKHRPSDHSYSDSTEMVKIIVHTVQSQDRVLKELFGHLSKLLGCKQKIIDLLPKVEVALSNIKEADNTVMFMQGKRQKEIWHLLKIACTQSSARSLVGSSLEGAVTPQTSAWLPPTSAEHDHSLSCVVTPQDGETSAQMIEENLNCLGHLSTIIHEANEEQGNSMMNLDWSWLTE

[7] = molecular target: T2, Inhibitor of nuclear factor kappa-B kinase subunit alpha (Homo sapiens); details: at 1 µM
[8] = molecular target: T3, Inhibitor of nuclear factor kappa-B kinase subunit beta (Homo sapiens) (UniProt O14920); details: at 0.1 µM
T3 sequence (whole entry): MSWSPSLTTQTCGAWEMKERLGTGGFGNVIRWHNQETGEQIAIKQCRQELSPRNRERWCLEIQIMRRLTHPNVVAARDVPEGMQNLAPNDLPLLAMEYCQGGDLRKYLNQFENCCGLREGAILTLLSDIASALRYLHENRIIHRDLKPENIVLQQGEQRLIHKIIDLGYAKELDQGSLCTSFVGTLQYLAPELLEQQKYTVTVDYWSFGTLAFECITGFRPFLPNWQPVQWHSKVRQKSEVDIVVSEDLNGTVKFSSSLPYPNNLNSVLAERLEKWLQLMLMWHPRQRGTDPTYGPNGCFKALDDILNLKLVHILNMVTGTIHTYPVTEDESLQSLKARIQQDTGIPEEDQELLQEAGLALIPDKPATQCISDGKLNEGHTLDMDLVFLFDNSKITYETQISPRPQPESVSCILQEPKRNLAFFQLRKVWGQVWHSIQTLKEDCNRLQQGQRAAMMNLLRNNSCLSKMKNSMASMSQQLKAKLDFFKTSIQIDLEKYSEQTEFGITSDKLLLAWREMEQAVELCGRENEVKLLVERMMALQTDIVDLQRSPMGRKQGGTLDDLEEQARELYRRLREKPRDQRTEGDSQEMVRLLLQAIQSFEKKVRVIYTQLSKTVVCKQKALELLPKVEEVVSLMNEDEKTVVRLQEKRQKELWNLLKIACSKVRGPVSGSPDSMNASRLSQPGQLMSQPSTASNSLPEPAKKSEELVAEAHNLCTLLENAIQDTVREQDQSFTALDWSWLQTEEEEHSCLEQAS

[9] = molecular target: T3, Inhibitor of nuclear factor kappa-B kinase subunit beta (Homo sapiens); details: at 1 µM
[10] = molecular target: T4, Inhibitor of nuclear factor kappa-B kinase subunit epsilon (Homo sapiens) (UniProt Q14164); details: at 0.1 µM;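 also: mean inhibition of IKKε reported, from the GSK PKIS dataset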
T4 sequence (whole entry): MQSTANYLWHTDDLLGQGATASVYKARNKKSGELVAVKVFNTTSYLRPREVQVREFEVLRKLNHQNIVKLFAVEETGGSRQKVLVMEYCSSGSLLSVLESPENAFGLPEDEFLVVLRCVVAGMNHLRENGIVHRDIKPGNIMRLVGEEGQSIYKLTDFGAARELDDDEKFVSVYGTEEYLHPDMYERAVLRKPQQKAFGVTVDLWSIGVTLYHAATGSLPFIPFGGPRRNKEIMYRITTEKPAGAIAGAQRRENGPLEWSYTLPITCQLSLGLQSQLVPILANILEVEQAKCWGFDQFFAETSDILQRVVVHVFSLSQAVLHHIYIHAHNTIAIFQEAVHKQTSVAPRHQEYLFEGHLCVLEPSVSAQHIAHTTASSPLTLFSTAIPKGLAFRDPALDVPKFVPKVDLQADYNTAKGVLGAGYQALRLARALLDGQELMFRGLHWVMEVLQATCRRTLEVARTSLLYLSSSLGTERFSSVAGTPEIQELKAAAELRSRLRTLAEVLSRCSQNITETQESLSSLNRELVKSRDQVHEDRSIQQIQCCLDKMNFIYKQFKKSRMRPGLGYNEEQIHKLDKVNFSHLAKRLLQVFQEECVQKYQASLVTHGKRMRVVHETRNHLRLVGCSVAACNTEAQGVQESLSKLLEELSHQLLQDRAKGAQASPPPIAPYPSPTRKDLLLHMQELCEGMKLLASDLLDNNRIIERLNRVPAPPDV

[11] = molecular target: T5, Serine/threonine-protein kinase Nek1 (Homo sapiens) (UniProt Q96PY6); details: at 0.1 µM
T5 sequence (whole entry): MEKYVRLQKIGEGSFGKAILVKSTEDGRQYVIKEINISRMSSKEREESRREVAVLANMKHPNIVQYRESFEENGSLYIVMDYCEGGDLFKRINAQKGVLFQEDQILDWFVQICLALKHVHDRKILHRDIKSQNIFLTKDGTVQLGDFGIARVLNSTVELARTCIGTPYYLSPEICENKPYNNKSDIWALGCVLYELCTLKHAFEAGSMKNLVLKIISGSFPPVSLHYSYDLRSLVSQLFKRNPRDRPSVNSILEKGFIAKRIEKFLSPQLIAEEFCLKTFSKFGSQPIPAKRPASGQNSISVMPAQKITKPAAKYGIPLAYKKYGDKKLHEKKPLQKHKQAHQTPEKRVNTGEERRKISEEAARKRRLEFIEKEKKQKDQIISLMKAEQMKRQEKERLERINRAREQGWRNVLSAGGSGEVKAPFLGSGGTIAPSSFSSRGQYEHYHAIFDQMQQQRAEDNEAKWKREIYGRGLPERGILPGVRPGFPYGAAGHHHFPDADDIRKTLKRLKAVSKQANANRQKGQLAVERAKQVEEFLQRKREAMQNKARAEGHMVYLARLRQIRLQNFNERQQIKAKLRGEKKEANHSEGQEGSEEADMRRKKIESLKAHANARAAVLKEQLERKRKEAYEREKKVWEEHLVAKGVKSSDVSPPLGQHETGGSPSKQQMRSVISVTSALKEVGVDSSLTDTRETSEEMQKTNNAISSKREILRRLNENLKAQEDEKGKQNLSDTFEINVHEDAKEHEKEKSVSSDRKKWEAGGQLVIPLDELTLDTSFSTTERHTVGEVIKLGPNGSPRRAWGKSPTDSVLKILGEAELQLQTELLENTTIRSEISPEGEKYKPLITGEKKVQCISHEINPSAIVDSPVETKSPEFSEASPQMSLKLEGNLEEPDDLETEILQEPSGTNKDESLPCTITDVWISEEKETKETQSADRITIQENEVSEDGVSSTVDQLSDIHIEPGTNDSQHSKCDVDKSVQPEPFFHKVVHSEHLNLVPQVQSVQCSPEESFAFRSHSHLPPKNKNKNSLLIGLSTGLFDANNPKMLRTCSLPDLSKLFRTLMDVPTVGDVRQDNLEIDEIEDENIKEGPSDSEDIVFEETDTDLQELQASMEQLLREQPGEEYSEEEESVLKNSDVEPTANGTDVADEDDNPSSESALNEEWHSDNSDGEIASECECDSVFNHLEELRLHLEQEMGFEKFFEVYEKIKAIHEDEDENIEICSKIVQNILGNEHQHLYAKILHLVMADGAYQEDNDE

[12] = molecular target: T5, Serine/threonine-protein kinase Nek1 (Homo sapiens); details: at 1 µM
[13] = molecular target: T6, Serine/threonine-protein kinase Nek2 (Homo sapiens) (UniProt P51955); details: at 0.1 µM
T6 sequence (whole entry): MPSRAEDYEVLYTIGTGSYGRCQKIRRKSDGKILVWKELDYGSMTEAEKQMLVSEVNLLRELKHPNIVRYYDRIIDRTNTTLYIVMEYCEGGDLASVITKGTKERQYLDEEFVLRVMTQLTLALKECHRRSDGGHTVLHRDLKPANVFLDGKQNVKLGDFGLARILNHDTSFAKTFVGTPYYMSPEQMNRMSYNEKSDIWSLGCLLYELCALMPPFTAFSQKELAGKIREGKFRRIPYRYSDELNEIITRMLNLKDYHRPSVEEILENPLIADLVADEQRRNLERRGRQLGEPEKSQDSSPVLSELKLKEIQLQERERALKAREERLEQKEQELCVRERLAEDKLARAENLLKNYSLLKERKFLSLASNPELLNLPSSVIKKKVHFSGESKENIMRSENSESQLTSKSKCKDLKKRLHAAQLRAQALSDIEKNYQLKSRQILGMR

[14] = molecular target: T6, Serine/threonine-protein kinase Nek2 (Homo sapiens); details: at 1 µM
[15] = molecular target: Serine/threonine-protein kinase Nek6 (Homo sapiens) (UniProt Q9HC98); details: at 0.1 µM
Sequence of Serine/threonine-protein kinase Nek6 (Homo sapiens) (Q9HC98 whole entry): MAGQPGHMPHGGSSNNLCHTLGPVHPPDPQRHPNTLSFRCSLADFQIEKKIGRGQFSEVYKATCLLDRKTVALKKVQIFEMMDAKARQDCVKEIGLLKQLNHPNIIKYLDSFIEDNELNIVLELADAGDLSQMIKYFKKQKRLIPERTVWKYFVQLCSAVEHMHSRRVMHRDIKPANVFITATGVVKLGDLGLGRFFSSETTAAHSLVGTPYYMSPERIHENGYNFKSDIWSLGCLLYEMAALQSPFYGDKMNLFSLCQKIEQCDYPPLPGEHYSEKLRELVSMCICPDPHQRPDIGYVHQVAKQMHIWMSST

[16] = molecular target: Serine/threonine-protein kinase Nek6 (Homo sapiens) (UniProt Q9HC98); details: at 1 µM
[17] = molecular target: Serine/threonine-protein kinase Nek7 (Homo sapiens) (UniProt Q8TDX7); details: at 0.1 µM
Sequence of Serine/threonine-protein kinase Nek7 (Homo sapiens) (Q8TDX7 whole entry, looked up): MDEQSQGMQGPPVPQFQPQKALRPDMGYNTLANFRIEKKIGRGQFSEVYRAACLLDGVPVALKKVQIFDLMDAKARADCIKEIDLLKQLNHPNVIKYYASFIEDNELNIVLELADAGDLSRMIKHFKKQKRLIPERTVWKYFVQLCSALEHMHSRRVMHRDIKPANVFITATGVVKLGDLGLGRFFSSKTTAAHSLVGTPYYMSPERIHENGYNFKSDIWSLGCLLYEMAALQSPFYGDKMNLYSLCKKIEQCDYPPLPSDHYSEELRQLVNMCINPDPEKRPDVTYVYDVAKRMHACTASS

[18] = molecular target: Serine/threonine-protein kinase Nek7 (Homo sapiens) (UniProt Q8TDX7); details: at 1 µM
[19] = molecular target: T7, Serine/threonine-protein kinase Nek9 (Homo sapiens) (UniProt Q8TD19); details: at 0.1 µM;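 also: reported value is the mean percent inhibition of NEK9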
T7 sequence (whole entry): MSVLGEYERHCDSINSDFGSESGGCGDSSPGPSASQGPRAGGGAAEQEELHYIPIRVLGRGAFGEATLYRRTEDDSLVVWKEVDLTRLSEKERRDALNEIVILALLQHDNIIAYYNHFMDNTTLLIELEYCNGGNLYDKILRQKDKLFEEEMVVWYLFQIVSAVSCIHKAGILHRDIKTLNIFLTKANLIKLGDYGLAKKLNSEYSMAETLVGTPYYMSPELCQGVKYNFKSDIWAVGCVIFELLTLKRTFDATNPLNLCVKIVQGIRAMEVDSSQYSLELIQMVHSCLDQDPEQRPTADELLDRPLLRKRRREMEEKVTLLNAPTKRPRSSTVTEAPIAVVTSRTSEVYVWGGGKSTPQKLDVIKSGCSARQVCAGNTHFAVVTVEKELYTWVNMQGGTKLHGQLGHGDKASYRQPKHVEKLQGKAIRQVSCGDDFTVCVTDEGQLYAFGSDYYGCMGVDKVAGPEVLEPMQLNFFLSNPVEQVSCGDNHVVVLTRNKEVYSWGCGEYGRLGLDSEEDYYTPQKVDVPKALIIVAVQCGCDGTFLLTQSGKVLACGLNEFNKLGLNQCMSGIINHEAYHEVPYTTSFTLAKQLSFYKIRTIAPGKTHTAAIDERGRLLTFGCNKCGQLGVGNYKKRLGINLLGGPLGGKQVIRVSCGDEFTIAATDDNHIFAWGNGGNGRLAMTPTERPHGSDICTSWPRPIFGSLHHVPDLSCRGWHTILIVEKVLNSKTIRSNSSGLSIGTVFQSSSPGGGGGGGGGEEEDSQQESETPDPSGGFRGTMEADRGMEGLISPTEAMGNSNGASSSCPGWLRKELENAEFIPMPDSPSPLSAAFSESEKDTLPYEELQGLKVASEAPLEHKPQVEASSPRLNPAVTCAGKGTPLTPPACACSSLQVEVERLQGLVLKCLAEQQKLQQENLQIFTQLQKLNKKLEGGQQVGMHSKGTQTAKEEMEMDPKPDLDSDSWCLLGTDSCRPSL

Sequence of Sphingosine kinase 1 (Homo sapiens) (Q9NYA1 whole entry): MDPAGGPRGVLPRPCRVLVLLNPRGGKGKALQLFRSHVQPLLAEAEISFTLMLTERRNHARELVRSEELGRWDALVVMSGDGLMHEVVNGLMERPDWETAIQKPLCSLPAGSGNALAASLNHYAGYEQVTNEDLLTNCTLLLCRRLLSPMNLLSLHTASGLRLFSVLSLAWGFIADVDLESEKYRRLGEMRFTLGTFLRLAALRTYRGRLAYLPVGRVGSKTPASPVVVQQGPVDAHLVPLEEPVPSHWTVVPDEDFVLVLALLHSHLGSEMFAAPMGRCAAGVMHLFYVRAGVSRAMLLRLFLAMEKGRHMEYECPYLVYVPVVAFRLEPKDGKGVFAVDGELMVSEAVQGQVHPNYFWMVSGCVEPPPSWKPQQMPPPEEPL

SMILES: Cn1cc(C=C2C(=O)Nc3cccnc32)c2ccccc21
- inhibition [1]: 8.29%
- inhibition [2]: -4.3%
- inhibition [3]: -0.04%
- inhibition [4]: 1.08%
- inhibition [5]: 6.39%
- inhibition [6]: 5.69%
- inhibition [7]: -0.33%
- inhibition [8]: 2.27%
- inhibition [9]: 1.05%
- inhibition [10]: 3.13%
- inhibition [11]: 2.09%
- inhibition [12]: 1.05%
- inhibition [13]: 2.65%
- inhibition [14]: 2.9%
- inhibition [15]: 3.82%
- inhibition [16]: -1.86%
- inhibition [17]: 3.8%
- inhibition [18]: 4.49%
- inhibition [19]: 2.88%
